Reference: PubChem BioAssay (NCI)
This is part of a sample that, as a whole, favours compounds with a hit. Of some 83,000 tested, about 20% had one in any assay.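 Results are percent growth after 48 hours of single-concentration exposure. 100 means growth as in untreated cells, lower positive values show inhibition; negative values down to -100 show cell death.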 A number with no mark means an inactive call. The source made the active and inactive calls. The calls were made as follows: active = growth percent below 10; inactive = the rest.

Experiments:
Assay in all cases: NCI-60 one-dose screen, 48 h (100 = growth as untreated, 0 = no growth, -100 = all killed)
Settings in all cases: 10 µM unless noted
SR leukemia = test system: SR leukemia
RPMI-8226 leukemia = test system: RPMI-8226 leukemia
OVCAR-8 ovarian = test system: OVCAR-8 ovarian
OVCAR-5 ovarian = test system: OVCAR-5 ovarian
OVCAR-4 ovarian = test system: OVCAR-4 ovarian
SK-OV-3 ovarian = test system: SK-OV-3 ovarian
IGROV1 ovarian = test system: IGROV1 ovarian
OVCAR-3 ovarian = test system: OVCAR-3 ovarian
HS 578T breast = test system: HS 578T breast
NCI/ADR-RES ovarian = test system: NCI/ADR-RES ovarian
T-47D breast = test system: T-47D breast
BT-549 breast = test system: BT-549 breast
MDA-MB-435 melanoma = test system: MDA-MB-435 melanoma
SW-620 colon = test system: SW-620 colon
MCF7 breast = test system: MCF7 breast
HCT-116 colon = test system: HCT-116 colon
HCC-2998 colon = test system: HCC-2998 colon
KM12 colon = test system: KM12 colon

Row | Compound | growth (SR leukemia) | growth (RPMI-8226 leukemia) | growth (OVCAR-8 ovarian) | growth (OVCAR-5 ovarian) [%] | growth (OVCAR-4 ovarian) | growth (SK-OV-3 ovarian) | growth (IGROV1 ovarian) | growth (OVCAR-3 ovarian) | growth (HS 578T breast) | growth (NCI/ADR-RES ovarian) | growth (T-47D breast) | growth (BT-549 breast) | growth (MDA-MB-435 melanoma) | growth (SW-620 colon) | growth (MCF7 breast) | growth (HCT-116 colon) | growth (HCC-2998 colon) | growth (KM12 colon)
1 | C=C(C)[C@@H]1CC[C@]2(C(=O)N3CCN(C)CC3)CC[C@]3(C)[C@H](CC[C@@H]4[C@@]5(C)C/C(=C/c6cccnc6)C(=O)C(C)(C)[C@@H]5CC[C@]43C)[C@@H]12 | 19.9% | 21.2% | 56.2% | 100 | 49.2% | 83.8% | 96% | 57.5% | 76.4% | 64.2% | 54.2% | 83.2% | 69.4% | 48.1% | 27.2% | 25.3% | 77.5% | 54.7%
2 | CCc1c2c(nc3ccc(OCc4ccc(B(O)O)cc4)cc13)-c1cc3c(c(=O)n1C2)COC(=O)[C@]3(O)CC | -2.77% (active) | 6.35% (active) | 6.94% (active) | 11.5 | 24.2% | -4.91% (active) | 17.6% | 6.75% (active) | 36.7% | -0.104% (active) | -1.27% (active) | -3.67% (active) | 6.63% (active) | 13.8% | 1.65% (active) | 4.57% (active) | 19.2% | 1.86% (active)
3 | COC(=O)/C=C1\S/C(=N\NC(=O)c2cc3ccc2/C=C\c2ccc(cc2)/C=C\3)N(Cc2ccccc2)C1=O | -14.7% (active) | -47% (active) | 71.6% | 65.3 | 44.6% | 133% | 42.3% | 20.3% | 87.4% | 70.4% | -6.25% (active) | 10.3% | 91.6% | 18.2% | 32.7% | 49.5% | 79.5% | 65.1%
4 | O=C(Nc1ccc(F)cc1)Nc1ccc(NC(=O)c2cc(Cl)nc3ccccc23)cc1 | 74.1% | 26.5% | 42.9% | 92.9 | 51.2% | 59.8% | 52.6% | 12.2% | 9.05% (active) | 99.7% | 42.9% | 37.2% | 73.8% | 65% | 69% | 56.9% | 51% | 58.5%
5 | CN1C(N2CCN(S(=O)(=O)c3ccccc3)CC2)=NS(=O)(=O)c2ccccc21 | 32.2% | 98.4% | 80% | 97.9 | 111% | 109% | -25.4% (active) | 101% | 82.5% | 99.7% | 101% | 119% | 109% | 123% | 91.1% | 109% | 101% | 91.5%
6 | COc1ccccc1NS(=O)(=O)c1cccc(C(=O)Nc2ccc(Br)cc2)c1 | 50.4% | 38.4% | 57.6% | 68.9 | 35.3% | 44.1% | 46.6% | 45.8% | 73.8% | 27.6% | 21.2% | 37.2% | 35.3% | 55.1% | 32.5% | 37.9% | 57.5% | 34.6%
7 | O=C(Cc1ccc(/C=C/C(=O)c2nccs2)cc1)Nc1ccccc1 | 2.31% (active) | 67% | 90.5% | 99.9 | 97.2% | 112% | 91.7% | 88.9% | 88.5% | 101% | 92.8% | 93% | 100% | 51.9% | 84.4% | -43.8% (active) | 105% | 70.7%
8 | COC(=O)/C=C1\S/C(=N\NC(=O)c2cc3ccc2/C=C\c2ccc(cc2)/C=C\3)N(c2ccccc2)C1=O | -15.6% (active) | -20.9% (active) | 40.7% | 48.2 | 29.4% | 135% | 5.97% (active) | -6.25% (active) | 77.9% | 31.4% | -38.2% (active) | 35.5% | 89.6% | 7.39% (active) | 23.2% | 4.05% (active) | 3.64% (active) | 8.49% (active)
9 | NC(=NCCCOc1ccc(F)cc1)Nc1ccc(Cl)cc1 | 72% | 85.3% | 90.1% | 54.5 | 46% | 75.6% | 30.9% | 89.6% | 81.9% | 77.3% | 18.6% | 52.8% | 46.8% | 56.9% | 7.28% (active) | 16.5% | 40.8% | 76.7%
10 | CCOc1ccc(Nc2nc(-c3ccc4c(c3)NC(=O)CO4)cs2)cc1 | 64.6% | 28% | 62.8% | 92.8 | 25% | 100% | 94.3% | 73.7% | 107% | 14.4% | 24.6% | 47% | 30.7% | 82.5% | 38.1% | 40.7% | 86% | 67.9%
11 | O=c1ccc(-c2nc(N3CCOCC3)c3ccccc3n2)c[nH]1 | 100% | 101% | 110% | 83.2 | 94.2% | 105% | 107% | 101% | 62.5% | 96.9% | 77% | 97.4% | 99.7% | 107% | 89.1% | 101% | 105% | 107%
12 | Nc1n[nH]c2cccc(C#Cc3cccc(C(=O)Nc4cc(CN5CCOCC5)cc(C(F)(F)F)c4)c3)c12 | 35.6% | 12.9% | 28.9% | 34.3 | 33.1% | 82.9% | 7.98% (active) | 46.7% | 10.2% | 42.1% | 37.1% | 57.9% | 23.4% | 30.9% | 44.2% | 14.1% | 45% | 13.1%
13 | O=C1c2ccccc2CCC12OC2c1cn(-c2ccccc2)nc1-c1ccc(Cl)cc1 (stereo not drawn) | 70.4% | 81.3% | 94.5% | 111 | 99.2% | 111% | 95.1% | 115% | 93.3% | 102% | 93.1% | 126% | 100% | 95.6% | 87.7% | 47.4% | 108% | 97.9%
14 | COc1cc2oc(-c3cccc(C(=O)Nc4ccc(Cl)cc4)c3)cc(=O)c2c(O)c1OC | 65.1% | 70% | 16.3% | 79.1 | -30.4% (active) | 58.3% | 54% | 30.4% | 6.66% (active) | 37.3% | 47.2% | 60.1% | 61% | 73.6% | 80.9% | 39.9% | 96.5% | 62%
15 | COc1cc2c(-c3cc4c(cc3CNCCc3ccc5c(c3)OCO5)OCO4)cccc2c(OC)c1O | 27.8% | 63.8% | 79.9% | 90.9 | 88.4% | 99.6% | 61.6% | 86.1% | 86.8% | 74.5% | 67.3% | 91.3% | 96.9% | 85.4% | 76.8% | 60.7% | 42.7% | 96.5%
16 | N#C/C(=C\c1ccc(Cl)cc1)n1nnc2cc(F)c(F)cc21 | 5.64% (active) | -34.1% (active) | 13.3% | 22.2 | 17.6% | 88.7% | 6.69% (active) | -0.889% (active) | 13.6% | 17.6% | 19.8% | 11.7% | 5.95% (active) | -15% (active) | 12% | -11.6% (active) | 16.8% | 16.2%
